Measured values as given in PubChem BioAssay AID588855 (National Center for Advancing Translational Sciences (NCATS), 2011).
In all, about 410,000 compounds went through this assay and about 5,000 (1.2%) were called active. A call without a number means that no potency is given here. Not shown: some 13% with an inconclusive outcome. The sample holds actives, similar compounds and a random draw of the others, so the mix is not that of the screen. The call rests on the fitted dose curve; in most records, active means well fitted inhibition curve with a large enough effect; inconclusive means small, poorly fitted or top-dose-only effect; inactive means no such curve, though single readings can be large or run the other way.

experiment: qHTS for Inhibitors of TGF-b; conditions: HepG2 CAGA-GFP TGF-b/SMAD3 reporter, GFP fluorescence, 18 h, TGF-beta stimulated, 500 pg/mL final; series mostly up to 46.1 µM; further: nearly all actives have a fitted effect of over 65% in size
Method in brief: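 First, reporter cells (HEPG2 CAGA-GFP) rested 2 h at 37 degrees C. Next, compounds were pinned in and TGF-beta added to 500 pg/mL final. After 18 h, GFP was imaged per cell and summed per well.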
Potency means the concentration at half of the fitted maximal effect.

| SMILES | Potency |
| --- | --- |
| COc1ccc(-n2c(=O)c3ccccc3n(Cc3ccccc3Cl)c2=O)cc1 | inactive |
| COc1ccc(CCNC(=O)CCc2c(C)nc3c(c(C)nn3-c3ccc(C)c(C)c3)c2C)c(OC)c1OC | inactive |
| OC(Cc1ccc2ccccc2n1)c1ccc(Cl)c(Cl)c1 (centres undefined) | inactive |
| Cc1ccc(NC(=O)c2cc3cc(C)ccc3n2C)cc1 | inactive |
| Cc1ccc(C)c(N2CCN(S(=O)(=O)c3ccc4c(c3)oc(=O)n4C)CC2)c1 | inactive |
| CCOc1ccc(NC(=O)C2CCN(S(=O)(=O)c3cc(-c4noc(C)n4)ccc3C)CC2)cc1 | inactive |
| Brc1cccc(-c2nnn3c2nc(NC2CCCCC2)c2ccccc23)c1 | inactive |
| O=C(c1ccc(S(=O)(=O)N2CCCC2)cc1)N1CCN(c2ccccc2F)CC1 | inactive |
| CC1CC(C)CN(C(=O)C2CC(=O)N(c3ccc(F)cc3)C2)C1 (centres undefined) | inactive |
| O=C(NCCc1ccc(Cl)cc1)c1ccc2nc(CCc3ccccc3)oc2c1 | inactive |
| CCOC(=O)c1ccc(-c2ccc(/C=C(\C#N)C(=O)Nc3ccc(C)cc3)o2)cc1 | inactive |
| COc1ccc(CCNc2nc3c(-c4cccc(F)c4)nnn3c3ccccc23)cc1OC | inactive |
| CCOC(=O)c1c(NC(=O)c2cc(CC)on2)sc(C(C)=O)c1C | inactive |
| CN1C[C@@H](CO)O[C@@H](n2cnc3c(N4CCN(CCO)CC4)ncnc32)C1 | inactive |
| Cc1nn(C(C)C(=O)Nc2ccc(C(C)C)cc2)c(=O)c2c1sc1ccccc12 (centres undefined) | inactive |
| CC(C)(C)SCCNC(=O)c1cccc([N+](=O)[O-])c1 | inactive |
| O=C(Nc1cccc2cccnc12)c1cccc2c(Br)cccc12 | inactive |
| CCOc1cc(C(=O)Nc2nnc3n2CCS3)cc(OCC)c1OCC | inactive |
| O=C(CC(c1cccs1)N1Cc2ccccc2C1=O)Nc1ccc(F)cc1F (centres undefined) | inactive |
| COc1cccc(N=C2SC(C(=O)Nc3cccc(Cl)c3)CC(=O)N2C)c1 (centres undefined) | 10 µM (active) |
| Cc1oc2ccc(O)c(CN3CCC(C)CC3)c2c1C(=O)Nc1ccccc1 | inactive |
| Cc1ccc(-n2c3nc(=O)[nH]c(=O)c-3cc3c(Cl)cccc32)cc1 | inactive |
| Cc1nc(-c2ccccc2)sc1C(=O)/C=C/c1ccccc1 | 10 µM (active) |
| CCOC(=O)c1ccc(NC(=O)CNC(=O)c2ccco2)cc1 | inactive |
| Cc1ccc(Cl)cc1N(C)C(=O)Cn1nc(Cc2cccnc2)c2ccccc2c1=O | 12.6 µM (active) |

| SMILES | Potency |
| --- | --- |
| Cc1ccc(NC(=O)CN2C(=O)CC(C)Sc3ccccc32)c(C)c1 (centres undefined) | inactive |
| CSc1ccc(NC(=O)Cn2nnnc2-c2ccccc2F)cc1 | inactive |
| COc1ccc(-c2ccc(OC)c(C3C4C=CCC(C)C4C(=O)N3Cc3ccccc3)c2)cc1C (centres undefined) | inactive |
| CC(C)C12CN3CC(C(C)C)(CN(C1)C3c1ccc(OCc3ccccc3)cc1)C2=O (centres undefined) | inactive |
| CCOc1c(Nc2cccc(Cl)c2)c(=O)c1=O | inactive |
| O=C(CCC(=O)N1CCN(S(=O)(=O)c2ccc(Cl)cc2)CC1)NCc1cccc(C(F)(F)F)c1 | 7.08 µM (active) |
| CSc1ccccc1NC(=O)CCS(=O)(=O)c1nc(-c2cccs2)cc(C(F)(F)F)n1 | inactive |
| COc1cc(NC(=O)c2noc3c2CSc2ccccc2-3)cc(OC)c1OC | inactive |
| COc1ccc(C(C(=O)NC2CCCCC2)N(C(=O)CCl)c2ccccc2Cl)cc1 (centres undefined) | inactive |
| Cc1c(Cl)cccc1NC(=O)C1CCCN(C(=O)c2cnn(-c3ccccc3)c2-n2cccc2)C1 (centres undefined) | 12.6 µM (active) |
| CCCc1nn2c(=O)cc(COC(=O)c3ccc(NC(=O)C(C)Oc4ccccc4)cc3)nc2s1 (centres undefined) | inactive |
| Cc1ccc(OCC(=O)OCc2cc(=O)n3nc(C4CC4)sc3n2)cc1C | inactive |
| CCCn1ccc2c(OCC(=O)NCc3ccc(F)cc3)cccc2c1=O | inactive |
| CCOc1ccc(-c2nonc2NC(=O)c2oc3ccc(C)cc3c2C)cc1OCC | inactive |
| O=C(CN1C(=O)COc2ccc(S(=O)(=O)N3CCOCC3)cc21)N1CCN(c2cccc(Cl)c2)CC1 | inactive |
| COc1ccc(CCNC(=O)c2cnc3sc(N4CCCCCC4)nn3c2=O)cc1OC | inactive |
| CCOc1cc(C2C(C(=O)Nc3ccc(OC)cc3)=C(C)Nc3nc(SC)nn32)ccc1O (centres undefined) | inactive |
| CN(Cc1ccccc1)S(=O)(=O)c1nnc(NC(=O)c2ccccc2F)s1 | inactive |
| CCOC(=O)c1ccc(N2C(=O)c3n[nH]c(-c4ccco4)c3C2c2ccc(O)cc2)cc1 (centres undefined) | 15.8 µM (active) |
| COc1ccc(OC)c(-n2nnc3c(sc4nc(C)c(Br)c(C)c43)c2=O)c1 | inactive |
| COc1ccc(-c2csc(NC3OC(=O)c4ccccc43)n2)cc1 (centres undefined) | 10 µM (active) |
| Cc1ccc(S(=O)(=O)/N=S(\C)C(C)C)cc1 (centres undefined) | inactive |
| COc1ccc(CNc2nc(-c3ccccc3)nn2C(=O)c2ccccc2OC)cc1 | inactive |
| CCOc1ccc(N(CC)S(=O)(=O)N2CCCC(C(=O)NCc3ccc(Cl)cc3)C2)cc1 (centres undefined) | 17.8 µM (active) |
| CCOC(=O)c1sc(NC(=O)/C=C/c2ccc(C(C)C)cc2)c(C(=O)OCC)c1C | inactive |

| SMILES | Potency |
| --- | --- |
| CCN1CCc2nc3sc(C(=O)Nc4ccccc4OC(F)(F)F)c(N)c3cc2C1 | inactive |
| COc1ccc(CCC(=O)NCc2ccc3c(c2)CCN3C(=O)c2ccc(F)cc2)cc1 | inactive |
| O=C(Cc1ccc(Cl)cc1)Nc1ccc2nn(-c3ccc(Cl)cc3)nc2c1 | inactive |
| CCc1ccc(NC(=O)CCS(=O)(=O)c2cc3c(cc2Cl)NC(=O)CO3)cc1 | inactive |
| O=C(CSc1ncnc2scc(-c3ccccc3)c12)NCc1ccc2c(c1)OCO2 | inactive |
| CCOC(=O)c1ccc(NC2=CC(c3ccc(OCC)cc3)N(c3ccc(C(=O)OCC)cc3)C2=O)cc1 (centres undefined) | inactive |
| COc1ccc(C2C(=O)N(C3CCCCCC3)CC(=O)N2CCc2ccc(Cl)cc2)cc1OC (centres undefined) | inactive |
| Oc1ccc(CNc2ccccc2O)cc1 | 12.6 µM (active) |
| CC1=C(C(=O)N(C(C)C)C(C)C)CC(CC(=O)NCCCCc2ccccc2)C(=O)N1CCC1=CCCCC1 (centres undefined) | 12.6 µM (active) |
| COc1ccc(C2=CC(c3ccccc3Cl)n3nc(-c4ccc(Cl)cc4)nc3N2)cc1 (centres undefined) | inactive |
| CN(C)C(CNC(=O)c1ccc(OCc2cn3ccccc3n2)cc1)c1ccco1 (centres undefined) | inactive |
| O=C1/C(=C\c2ccc([N+](=O)[O-])cc2)CS(=O)(=O)C/C1=C/c1ccc([N+](=O)[O-])cc1 | 6.31 µM (active) |
| CCC(C)N1C(=O)S/C(=C/c2ccc(Sc3nc4ccccc4[nH]3)o2)C1=O (centres undefined) | 11.2 µM (active) |
| O=C(NCCCN1CCN(c2cccc(Cl)c2)CC1)c1nnc(Cc2ccc(F)cc2Cl)o1 | 10 µM (active) |
| CCc1nc2c(OCc3ccc(Cl)cc3Cl)cccn2c1N(C)C(=O)C(C)C | 12.6 µM (active) |
| CC(=O)c1ccc(NC(c2ccc(F)cc2)c2nnc(-c3ccccc3)o2)cc1 (centres undefined) | inactive |
| CCc1ccc(NC(=O)c2nn(-c3ccc(C)cc3)c(=O)n(C)c2=O)cc1 | inactive |
| COc1cc(OC)c(NC(=O)N2CC3CCCN3c3ccccc32)cc1Cl (centres undefined) | inactive |
| O=C(NCc1ccccc1)c1ccc2c(c1)nc1n2CCCCC1 | inactive |
| CC(C)Cn1c(N)c(C(=O)NCc2cccs2)c2nc3ccccc3nc21 | 15.8 µM (active) |
| CCCOc1cccc(C(=O)Nc2cccc(NC(=O)c3ccc(C(C)(C)C)cc3)c2)c1 | inactive |
| Oc1c(CN2CCCC2)cc(COCc2ccccc2)c2cccnc12 | 4.47 µM (active) |
| CC(C)Oc1cc(F)ccc1-c1cc(C(=O)Nc2ccc(F)cc2)[nH]n1 | inactive |
| O=C(NC(c1ccc(Cl)cc1)c1cnccn1)C1CCN(Cc2ccc(Cl)cc2)CC1 (centres undefined) | inactive |
| COc1ccccc1-n1nnnc1SCC(=O)NC(=O)Cc1ccccc1 | inactive |

| SMILES | Potency |
| --- | --- |
| O=C(CC(c1cccs1)N1Cc2ccccc2C1=O)Nc1ccc(F)c(F)c1 (centres undefined) | inactive |
| COCCNC(=O)CSc1c(C)cnc2c1c(=O)n(C)c(=O)n2C | inactive |
| CCOC(=O)c1cc(-c2ccccc2)n(-c2cccc(C(=O)Nc3cc(OC)cc(OC)c3)c2)c1C | inactive |
| COc1cccc(-c2cc(C(=O)Nc3ccc(C)cc3)[nH]n2)c1 | inactive |
| CCCCSc1ncnc2c1sc1nc(N3CCOCC3)c3c(c12)CCCC3 | inactive |
| COc1ccc(NC(=O)CSc2nccn2C2CCCC2)cc1OC | inactive |
| CCCCN(C)CCCNC(=O)CN1N=C(c2ccc(OC)cc2)CCC1=O | inactive |
| CC1(C)CC(=O)c2cc(C(=O)NCc3ccccc3)c(=O)[nH]c2C1 | inactive |
| COc1ccc(Cl)cc1NC(=O)c1sc2nc3c(cc2c1N)CN(C)CC3 | inactive |
| Cc1ccc(Cl)cc1NC(=O)CSc1nc2ccccc2nc1Cc1ccccc1 | inactive |
| Brc1cccc[n+]1Cc1cccc(C[n+]2ccccc2Br)c1 | inactive |
| OC[C@@H]1O[C@H](n2cnc3c(SCc4ccccc4)ncnc32)[C@H](O)[C@H]1O | inactive |
| CCc1cccc(CC)c1NC(=S)NCc1ccc2[nH]c(C)cc2c1 | inactive |
| Cc1nnc(SC(C(=O)Nc2cc(Cl)cc(Cl)c2)c2ccccc2)[nH]c1=O (centres undefined) | 17.8 µM (active) |
| CCOC(=O)c1c(-c2ccccc2)oc2cc(Br)c(O)c(C=O)c12 | inactive |
| COc1ccc(CCNC(=O)c2cc(=O)c3c(C)cc(C)cc3o2)cc1OC | inactive |
| COc1cccc(Nc2nc(N)c([N+](=O)[O-])c(NCc3ccco3)n2)c1 | inactive |
| O=C(c1ccccc1)N1CCN(c2cc(-c3ccccc3)nc3cc(-c4cccc(Cl)c4)nn23)CC1 | inactive |
| CCCN(CCC)S(=O)(=O)c1ccc(C(=O)Nc2sc3c(c2C(=O)OC)CCN(CC)C3)cc1 | inactive |
| O=C(Nc1nnc(S(=O)(=O)N2CCCCCC2)s1)c1cccc(Br)c1 | 10 µM (active) |
| O=C(Nc1cc(C(F)(F)F)ccc1Cl)c1ccc2c(c1)CCN2S(=O)(=O)c1ccccc1 | inactive |
| Cc1cc(NC(=O)CC(C)C)cc(-c2nc3ncccc3o2)c1O | inactive |
| Cc1ccnc(NC(=O)C2CCN(S(=O)(=O)c3c(C)c(C)cc(C)c3C)CC2)c1 | 11.2 µM (active) |
| CCc1ccc(-n2nnc(-c3nc(-c4ccccc4)no3)c2C)cc1 | inactive |
